The values below come from PMC4552634, “A New Set of Chemical Starting Points with Plasmodium falciparum Transmission-Blocking Potential for Antimalarial Drug Discovery” (PLoS ONE, 2015).

The term % Inhibition denotes the relative decrease from the control value, in per cent.

The campaign covered roughly 13,000 compounds. About 3,200 (25%) showed an effect of 50% or more. The list shows a part of the results.

The test system of this assay is P. falciparum stage V gametocytes. Also on record: BacTiter-Glo ATP luminescence viability of purified stage V gametocytes in 384-well plates, per cent inhibition versus DMSO. The conditions noted are these: 48 h, 5 µM; inhibitor.
Take `C=CCOc1cc(Cc2cnc(N)nc2N)cc(OC)c1OC` [TCMDC-138042]: the “% Inhibition” value was -3.964%.
Regarding `CCOC(=O)N1CCN(CCCNc2c3ccccc3nc3ccccc23)CC1.Cl` [TCMDC-137544], the “% Inhibition” value worked out at 15.5%.
As to `Cc1ncc([N+](=O)[O-])n1CCOC(=O)NC(NCC1COc2ccccc2O1)C(Cl)(Cl)Cl` (stereo not drawn) [TCMDC-125611], the “% Inhibition” value turned out to be 93.51%.
With `CS(=O)(=O)c1ccc(CNCc2ccc(-c3cccc(-c4nc5ccc(C(F)(F)F)cc5[nH]4)c3)cc2)cc1` [TCMDC-132897] the figure was 17.9%; with `Cc1[nH]c2ccc(C#N)cc2c(=O)c1Br` [TCMDC-135219], 27.39%; with `Nc1c(Cl)cc(C(O)CNCCCCCCOCCC=C2CCOCC2)cc1Cl` (stereo not drawn) [TCMDC-132097], 35.85%.
With `COC(=O)CNC(c1ccccc1)c1cc(Br)ccc1NC(=O)c1ccccc1Br` (stereo not drawn) [TCMDC-124194] the figure was 56.77%.
With `COc1nc2c(CCN3CCC(NCc4ccc5c(c4)NC(=O)CO5)CC3)c(Cl)cnc2cc1F` [TCMDC-135767] the figure was 23.61%; with `COc1cccc(CCc2c(CCNCCCCCCNCCc3ccccc3)ccc(OC)c2OC)c1` [TCMDC-132105], 111.5%; with `O=C(/C=C/c1ccc(Cl)c(Cl)c1)NCCCCCN1CCN(C(=O)Nc2ccc(OC(F)F)cc2)CC1` [TCMDC-135733], 4.05%.
For the compound `CCOc1cc2c(cc1OCC)C(c1cc(OC)c(O)cc1Cl)NCC2` (stereo not drawn) [TCMDC-124488], the “% Inhibition” value is -19.03%.
`COc1ccc(C(=O)CCC(=O)N(Cc2ccc(-c3ccc(CNCCc4ccc(S(C)(=O)=O)cc4)cn3)cc2)C2CC3CCC2C3)cc1F` (stereo not drawn) [TCMDC-141515]: the “% Inhibition” value was -37.66%.
For the compound `Cc1cc(N(C)C2CCN(CC3CCCCC3)C2)nc(Nc2ccc(Br)cc2)n1` (stereo not drawn) [TCMDC-137023], the “% Inhibition” value is on record as -48.72%.
The result for `N=C(N=C(NCCCCCCNC(=NC(=N)Nc1ccc(Cl)cc1)N1CCCCC1)N1CCCCC1)Nc1ccc(Cl)cc1` [TCMDC-131811] reads 119.8%; that for `Fc1cc(Cl)ccc1Nc1ccnc2cc(-c3ccc(CN4CCCCC4)o3)ccc12` [TCMDC-138396], 9.087%; that for `COc1ccccc1CCNc1nc(C)cc(N[C@@H](CC(C)C)C(=O)NCCc2ccccc2)n1` [TCMDC-134807], 30.27%.
The result for `Fc1cccc(Cn2ncc3cc(Nc4ncnc5sc(C#Cc6ncc[nH]6)cc45)ccc32)c1` [TCMDC-135428] reads -11.76%.
Turning to `CS(=O)(=O)c1ccc(CCNCc2ccc(-c3cccc(-c4nc5ccccc5[nH]4)c3)cc2)cc1.O=C(O)C(F)(F)F` [TCMDC-132558], the “% Inhibition” value is recorded as 87.75%.
Turning to `Cc1cccc2nc(-c3ccc(-c4cccc(CNCCc5ccncc5)c4)s3)[nH]c12.O=C(O)C(F)(F)F` [TCMDC-132853], the “% Inhibition” value is listed as -22.63%.
`CN(CCO)Cc1ccc(-c2ccc(NS(=O)(=O)c3cccc4cccnc34)cc2)cc1` [TCMDC-136473]: the “% Inhibition” value is listed as -2.439%.
In the case of `O=C(NCc1ccccc1[S+]([O-])c1ccccc1CO)C(F)(F)F` (stereo not drawn) [TCMDC-137886], the “% Inhibition” value was 0.169%.
`CCNC(=O)Nc1ccc(-c2ccc(-c3nc4cccc(C)c4[nH]3)s2)cc1` [TCMDC-133170]: the “% Inhibition” value was 11.61%.
The result for `O=C(Nc1ccccc1)c1cnc[nH]1` [TCMDC-123941] reads -10.44%; that for `Cc1cccc2[nH]c(-c3cccc(-c4ccc(NC(=O)CN5CCN(C)CC5)cc4)c3)nc12` [TCMDC-136983], 81.12%.
As to `COc1cc2c(cc1C=CC(=O)N1CCN(Cc3nc4sc(C)c(C)c4c(=O)[nH]3)CC1)OC(C)C2` (stereo not drawn) [TCMDC-132412], the “% Inhibition” value is recorded as -4.453%.
`CCCCCCCN(Cc1ccc(OC(C)(C)C(=O)OCC)cc1)C(=O)Nc1ccccc1OCC` [TCMDC-137534]: the “% Inhibition” value was 46.34%.
Take `COC(=O)c1ccc2nc(-c3ccc(C(=O)NCc4ccc(Cl)c(Cl)c4)cc3)[nH]c2c1` [TCMDC-140445]: the “% Inhibition” value is 73.87%.
The result for `COc1ccccc1-n1c(-c2ccc3ccccc3c2)csc1=NC(=O)c1ccccc1` [TCMDC-125668] reads -1.763%; that for `Cc1ccc(-c2nc(N3CCN(C(=O)c4ccco4)CC3)c3ccc(Cl)cc3n2)cc1` [TCMDC-124781], 24.46%.
Take `CCN(CC)/C(=N/C(=N)NCc1ccc(Cl)cc1Cl)NCCCCCCN/C(=N\C(=N)NCc1ccc(Cl)cc1Cl)N(CC)CC` [TCMDC-131819]: the “% Inhibition” value amounted to 120%.
The result for `NC1=NC(CCc2ccccc2)N(c2ccccc2)C(N)=N1` (stereo not drawn) [TCMDC-131292] reads 10.89%.
`COc1cc(NC(=O)Nc2ccc(Br)cc2C(=O)Nc2ccc(Br)cc2)cc(OC)c1OC` [TCMDC-139733]: the “% Inhibition” value worked out at 85.99%.
For `CC(C)(CNC(=O)/C=C/c1ccc(C(F)(F)F)cc1)CNc1cc(=O)c2ccccc2[nH]1` [TCMDC-139403], the “% Inhibition” value came out at -57.07%.
The result for `Cc1nc(Nc2ccc(F)cc2)nc(N2CCc3ccccc3C2C)c1CO` (stereo not drawn) [TCMDC-141074] reads -64.94%; that for `Cc1cc(N[C@@H](CC(C)C)C(=O)NCCOc2ccccc2)nc(Nc2ccccc2)n1` [TCMDC-134741], -17.47%.
As to `Fc1ccc2nc(-c3ccc(-c4ccc(CNCCc5cccnc5)cc4)s3)[nH]c2c1` [TCMDC-132875], the “% Inhibition” value is given as -31.32%.
For the compound `CCN(CC)CCN(Cc1ccc(-c2ccc(C(F)(F)F)cc2)cc1)C(=O)c1ccc(-c2ccc(NC(=O)OC)cc2C)cc1` [TCMDC-141558], the “% Inhibition” value is on record as 93.92%.
For the compound `C=CCN1CCC(N(Cc2cccc(Oc3ccccc3)c2)C(=O)C(c2ccccc2)c2ccccc2)CC1` [TCMDC-139601], the “% Inhibition” value worked out at 20.39%.
For `COc1cc(OC)c(NC(=O)COc2ccc(C)cc2)cc1Cl` [TCMDC-123682], the “% Inhibition” value is recorded as 23.04%.
With `COc1cccc(CNC[C@@H](O)[C@H](Cc2ccccc2)NC(=O)c2cc(C3CCCC3)cc(N3CCCCS3(=O)=O)c2)c1` [TCMDC-134523] the figure was 42.74%; with `O=S(=O)(c1ccc(OC(F)(F)F)cc1)C1CC2CCC(C1)N2S(=O)(=O)c1ccc(Cl)c(C(F)(F)F)c1` (stereo not drawn) [TCMDC-134267], 71.42%; with `COc1cccc(OC)c1-c1ccccc1NC(=O)N1CCCc2cc(C)ccc21` [TCMDC-136199], -20.26%.
With `Nc1nc2c(ncn2OC[C@H](CO)OCP(=O)(O)O)c(=O)[nH]1` [TCMDC-131639] the figure was 4.722%; with `COc1ccc(CN(C)CCCCc2ccc(NC(=O)COc3cccc4sc5ccccc5c(=O)c34)cc2)cc1OC` [TCMDC-131960], 103.7%.
Take `O=C(Nc1cccc(C(F)(F)F)c1)c1cccc2[nH]c(C(F)(F)F)nc12` [TCMDC-141579]: the “% Inhibition” value was 65%.
For `COc1ccc(CNCc2cccc(-c3ccc(-c4nc5ccccc5[nH]4)s3)c2)cc1.O=C(O)C(F)(F)F` [TCMDC-132733], the “% Inhibition” value came to 7.28%.
With `CN1CCN(CCCN(Cc2ccc(-c3cccc(CNCc4ccc5c(c4)OCO5)c3)cc2)C(=O)CCC2CCCC2)CC1` [TCMDC-140751] the figure was 61.11%; with `CCc1ccccc1N=C1c2c(cccc2[N+](=O)[O-])C(=O)C1C(C)=O` (stereo not drawn) [TCMDC-125760], -10.56%.
With `Oc1ccc(-c2ccccc2)cc1CNC1CCCCC1` [TCMDC-137603], the “% Inhibition” value was -11.44%.
As to `COc1cccc(C(=O)N2CCOC(CCN3CCC(c4ccccc4)CC3)(c3ccc(Cl)c(Cl)c3)C2)c1` (stereo not drawn) [TCMDC-135336], the “% Inhibition” value is on record as -36.5%.
For the compound `c1cc(CNCc2ccc3c(c2)OCO3)cc(-c2cccc(CNc3ccc4ncccc4c3)c2)c1` [TCMDC-140721], the “% Inhibition” value is listed as -2.829%.
In the case of `O=C(c1ccc(-c2cnc3[nH]cc(-c4ccc(C(=O)N5CCOCC5)cc4)c3c2)cc1)N1CCOCC1` [TCMDC-132781], the “% Inhibition” value came out at -2.017%.
Regarding `COc1ccc(-c2cnc3[nH]cc(-c4ccc(C(=O)O)cc4)c3c2)cn1` [TCMDC-136213], the “% Inhibition” value was 14.9%.
In the case of `O=C(O[C@@H]1CN[C@H](C#Cc2cc3ncnc(Nc4ccc5c(cnn5Cc5cccc(F)c5)c4)c3s2)C1)N1CCCC1` [TCMDC-135355], the “% Inhibition” value is -4.612%.
